From PubChem BioAssay AID651599 (National Center for Advancing Translational Sciences (NCATS), 2012)
Results filed as inconclusive are left out. Active and inactive are the calls of the source. The call rests on the fitted dose curve; in most records, active means well fitted inhibition curve with a large enough effect; inconclusive means small, poorly fitted or top-dose-only effect; inactive means no such curve, though single readings can be large or run the other way.

Each compound was assayed against Tumor susceptibility gene 101 protein (Homo sapiens) (UniProt Q99816) (assay: qHTS Assay for Iinhibitors of HIV-1 Budding by Blocking the Interaction of PTAP/TSG101: Hit Validation in TR assay). Settings: Tsg101 binding domain + Texas Red-labeled PTAP peptide, fluorescence polarization, 20 min; series mostly up to 57.5 µM.
How it was run: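 Fluorescence polarization: Tsg101 binding domain (10 uM final) with Texas Red-labelled PTAP peptide (50 nM final) in HEPES pH 7.5, 0.15 M NaCl, Tween 20, EDTA, TCEP; 20 min binding at room temperature after compound addition.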
Potency means the concentration at half of the fitted maximal effect.

Tumor susceptibility gene 101 protein (Homo sapiens), sequence (Q99816 whole entry, looked up, the tested form may be a part): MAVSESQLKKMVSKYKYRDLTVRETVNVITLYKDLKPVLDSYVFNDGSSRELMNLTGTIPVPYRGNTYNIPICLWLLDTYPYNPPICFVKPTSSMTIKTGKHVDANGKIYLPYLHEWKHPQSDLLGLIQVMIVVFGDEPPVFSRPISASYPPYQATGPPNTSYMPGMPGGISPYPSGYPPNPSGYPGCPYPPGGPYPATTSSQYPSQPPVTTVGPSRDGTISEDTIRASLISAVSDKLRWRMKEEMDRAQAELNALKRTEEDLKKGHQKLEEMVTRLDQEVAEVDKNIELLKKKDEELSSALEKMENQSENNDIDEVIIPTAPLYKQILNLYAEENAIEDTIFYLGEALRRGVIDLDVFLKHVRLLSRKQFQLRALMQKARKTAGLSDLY

Potency, inactive:
COCC1CCN(Cc2c(C(=O)N3CCc4ccccc4C3)nc3ccc(Cl)cn23)C1 (centres undefined)
CCN(CC)CCCNc1ccc2ncn3c4ccc(O)cc4c(=O)c1c23
COc1cccc2c1C(=O)c1c(O)c3c(c(O)c1C2=O)C[C@@](O)(C(=O)CO)C[C@@H]3OC1CC(N)C(O)C(C)O1 (some centres undefined)
Cc1c(C(=O)Nc2cccc(C(F)(F)F)c2)sc2nc3n(c(=O)c12)CCCC3
CCOc1ccc(NC(=O)N(C2CCCCC2)C(C)c2ccncc2)cc1 (centres undefined)
COc1ncnc2c1N=C1CC(C)(C)CC(N)=C1S2
O=C(C1=NN(c2ccccc2)C2C(=O)N(c3ccccc3Cl)C(=O)C12)c1ccccc1 (centres undefined)
CCOc1ccc(NC(=O)c2ccc3c(c2)CCN3S(C)(=O)=O)cc1
CC(=O)N(/N=C1/C(=O)Nc2ccccc21)c1ccccc1
CC1=Nc2ccccc2/C1=C\c1nc(-c2ccc(F)cc2)oc1O
O=C(CC1CC2CCC1C2)NCc1cccs1 (centres undefined)
O=[N+]([O-])c1cc(Cl)c2cccnc2c1O
O=c1oc2c3c4c(cc2c2c1CCC2)OCCN4CCC3
O=C1NC(=S)/C(=C\c2ccc(-c3ccccc3Cl)o2)S1
O=C1c2cccc3c([N+](=O)[O-])ccc(c23)C(=O)N1c1ccc(Cl)cn1
COc1ccc(CNC(=O)C(C#N)c2nc3ccccc3nc2N2CCCC2)cc1 (centres undefined)
CCN1C(=O)c2cccc3c(N)ccc(c23)C1=O
O=C(NCC1CCCO1)c1cccc2c1C(=O)c1ccc(N3CCC(Cc4ccccc4)CC3)cc1S2(=O)=O (centres undefined)
COc1ccc(CNS(=O)(=O)c2cc3c(cc2Cl)N(C(C)=O)CCO3)cc1
COc1ccc(NC(=O)c2nc(-c3ccc(C)cc3)n3c2CCCCC3)cc1
CCc1cccc2cc3c(N)c(C(=O)Nc4ccc(S(=O)(=O)N5CCCC5)cc4)sc3nc12
CCN(CC)c1ccc(/C=C(\C#N)C(=O)c2ccc(Br)cc2)cc1
Cc1cc([N+](=O)[O-])ccc1-c1ccc(/C=N/NC(=O)Cc2ccccc2)o1
COc1cc2c(cc1OC)-c1cc3ccc4c(c3c[n+]1CC2)OCO4
CCn1cc(C=C2C(=O)c3ccccc3C2=O)c2ccccc21
CC(C)c1nnc(N2C(=O)C(O)=C(C(=O)c3cccs3)C2c2ccccc2)s1 (centres undefined)
N#C/C(=C\c1ccccn1)c1nc2ccccc2s1
O=[N+]([O-])c1ccc(-c2ccc(/C=N/Nc3nc(N4CCCC4)nc(N4CCCC4)n3)o2)cc1
COc1ccccc1Nc1nc2ccc(C)cc2cc1C#N
O=C1N=C(N2C=CC(=C3C=CNC=C3)C=C2)/C(=C/N=NC(=O)c2ccccc2O)S1
CSc1ccc(C2C(C(=O)c3ccco3)=C(O)C(=O)N2c2nnc(SC)s2)cc1 (centres undefined)
COc1cc(OC)c(-c2cc(C(=O)O)ccc2OC)c(OC)c1
Nc1c(C(=O)Nc2ccc(F)cc2)sc2nc(-c3cccs3)cc(C(F)(F)F)c12
COc1ccc(N(C(=O)c2snc(C(N)=O)c2N)C(C(=O)NC2CCCC2)c2ccc3ncccc3c2)cc1 (centres undefined)
O=c1oc2cc(O)ccc2cc1-c1nc2c(s1)CCc1ccccc1-2
Nc1c(C(=O)Nc2ccccc2F)sc2nc(Cc3ccccc3)cc(C(F)(F)F)c12
COC(=O)c1cc2c(N)c(C(=O)c3ccc(Cl)cc3)sc2nc1C(OC)OC
CCc1c(C)sc(NC(=O)c2ccccc2[N+](=O)[O-])c1C(N)=O

Potency, active:
Cn1c(=O)c(N)c2c3c(c(Br)ccc31)C(=O)c1ccccc1-2 18.3 µM
